An excerpt weighted towards active compounds, which were near 4.1% of everything screened.
DAX1 inh-1 = DAX1 (NR0B1) inhibitors on StAR promoter, primary screen, cell-based, luminescence, SF-1 (NR5A1), full-length DAX-1 | HEK293T StAR-luciferase reporter, SF-1/DAX-1 repression relief | inhibition, % at 6.8 µM | 370,000 tested, 1.1% active | AID 652010, 2013;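 active = inhibition above the mean over all tested compounds plus 3 SD, cut at about 3.6% in these data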;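 also: higher inhibition means more luminescence from relief of DAX-1 repression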
hgDAF12 agonist = H. glycines DAF-12 receptor agonists, primary screen, cell-based, luminescence, HEK293, GAL4 fusion, UAS-luciferase. Nuclear hormone receptor DAF-12 (Heterodera glycines), GAL4 fusion. HEK293 GAL4-hgDAF12 UAS-luciferase reporter, agonist luminescence; normalized to butyrate control. activation, % at 6.8 µM. 370,000 tested, 1.8% active;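 active = activation above a cutoff set at the mean of all screened compounds plus 3 SD, cut at about 10% in these data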
ssDAF-12 act = S. stercoralis DAF-12 nuclear receptor activators, primary screen, cell-based, luminescence, HEK293, GRIP1 co-expression, lit1-tk-luc. 370,000 tested, 1% active. AID 652126, 2013. Nuclear hormone receptor DAF-12 (Strongyloides stercoralis). HEK293 ssDAF-12/GRIP1 lit1-tk-luc reporter; % of 3 µM dafachronic acid response. activation, % at 6.8 µM;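 active = activation above the mean over all tested compounds plus 3 SD, cut at about 0.9% in these data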
PolyA inh = polyadenylation inhibitors in yeast reporter cells, primary screen, luminescence, S. cerevisiae; 300,000 tested, 0.02% active; AID 1875, 2009; activity score, % at 12 µM; S. cerevisiae SKY197-pL101 polyadenylation reporter, beta-gal luminescence; efflux-impaired pdr1/pdr3 knockout yeast; score 100 = 6 SD above DMSO;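 active = lowest replicate activity score at least 50, where 100 means six control SD above control mean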;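 also: yeast exposed to compound for 9 h at 30 °C; higher score means more reporter readthrough which indicates perturbed polyadenylation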
hcDAF12 agonist = H. contortus DAF-12 nuclear receptor activators, primary screen, cell-based, luminescence, HEK293, lit1-tk-luc reporter. HEK293 hcDAF-12 lit1-tk-luc reporter; 0% DMSO, 100% Δ7-dafachronic acid. 370,000 tested, 1.4% active. activation, % at 6.8 µM;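 active = activation above the mean of all tested compounds plus 3 SD, cut at about 5.5% in these data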
DAX1 inh-2 = DAX1 (NR0B1) inhibitors, primary screen, cell-based, HEK293, Gal4-DAX1, luciferase luminescence | HEK293 Gal4-DAX1 luciferase reporter | inhibition, % at 6.75 µM | 340,000 tested, 0.99% active;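 active = inhibition above the mean over all tested compounds plus 3 SD, cut at about 4.2% in these data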;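 also: inhibition shows as a rise in luminescence from relieved DAX1 repression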
Target sequence (P51843 207-470 limits assumed): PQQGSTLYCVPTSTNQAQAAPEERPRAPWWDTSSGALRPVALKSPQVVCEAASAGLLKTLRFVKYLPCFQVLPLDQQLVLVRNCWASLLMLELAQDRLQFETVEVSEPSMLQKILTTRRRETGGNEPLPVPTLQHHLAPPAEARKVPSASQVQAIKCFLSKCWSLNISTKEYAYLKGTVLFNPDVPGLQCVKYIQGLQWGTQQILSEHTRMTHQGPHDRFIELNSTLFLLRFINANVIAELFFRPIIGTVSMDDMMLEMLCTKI
hgDAF12 conf = H. glycines DAF-12 receptor agonists, confirmation, cell-based, luminescence, HEK293, GAL4-LBD fusion; shares compounds with hgDAF12 agonist; HEK293 GAL4-hgDAF12 luciferase reporter, agonist mode; percent of butyrate response; activation, % at 6.8 µM; 3,300 tested, 80% active; AID 743050, 2013;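 active = mean activation over triplicate wells above the hit cutoff derived from the earlier primary screen, cut at about 11% in these data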
LXRb DAF12 ctr = LXR agonists, Gal4 luciferase reporter, confirmation, counter-screen for hgDAF-12 agonist project, cell-based, luminescence, HEK293, H. glycines campaign; 24 h; activation, % at 6.8 µM; shares compounds with hgDAF12 agonist; 3,300 tested, under 10 active;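 active = mean activation of the triplicate above a set limit carried over from the primary screen, none filed active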
A number is an active result; – = inactive; ? = inconclusive; · = no result shown.

SMILES	DAX1 inh-1	hgDAF12 agonist	ssDAF-12 act	PolyA inh	hcDAF12 agonist	DAX1 inh-2	hgDAF12 conf	LXRb DAF12 ctr
O=S1(=O)CC(O)C(O)CS1 (centres undefined)	–	–	–	·	–	·	·	·
O=C(CS(=O)(=O)c1ccc(F)cc1)Nc1nccs1	–	–	–	–	–	–	·	·
Cc1ccc(/C=N/NC(=O)c2ccoc2C)s1	–	15	–	–	–	–	–	–
Cc1cc(C(=O)COC(=O)c2ccc(O)cc2)c(C)n1Cc1ccco1	4.2	13	–	–	6.0	–	16	–
COc1ccc(NC(=O)Nc2cccc(C)n2)cc1	–	17	–	–	–	–	12	–
CCC(C)[C@H](NC(=O)[C@H](CC(C)C)NC(=O)OC(C)(C)C)C(=O)N[C@@H](Cc1ccccc1)C(=O)OC (some centres undefined)	–	–	–	·	–	·	·	·
O=c1c2c(nc3cc(-c4cccc(F)c4)[nH]n13)CCC2	–	20	–	–	–	–	17	–
O=C(NC(=S)Nc1ccc2c(c1)OCCO2)c1cccc2ccccc12	–	–	–	–	–	–	·	·
O=C(Nc1cccc(Cl)c1)c1ccc2c(c1)OCCO2	–	21	–	–	6.5	–	18	–
COC(=O)[C@]12C[C@H](CC(=O)NCC3CCCCC3)C(=O)N(Cc3ccc(Cl)cc3Cl)C1=C[C@H](COCc1ccccc1)O[C@@H]2C	–	–	–	·	–	·	·	·
CCCc1cc(-c2ccc3c(c2)COc2c4ccccc4nn2-3)on1	–	–	–	–	–	–	·	·
C[C@H]1[C@H](N(C)C)CC[C@@]23CCCN2C(=O)CCC[C@@H]13	·	–	–	·	–	·	·	·
O=C(c1cc2cc(Br)ccc2[nH]1)N1CCc2ccccc21	–	–	–	–	–	–	·	·
Cc1ccc(NC(=O)c2cc(C)on2)cc1	–	15	–	–	–	–	–	–
O=S1(=O)N[C@@H](Cc2ccccc2)COc2cccc(N3CCSCC3)c21	–	–	–	·	–	·	·	·
CCCCCCCCN1C(=O)[C@@H](CC(=O)NCCC(C)C)C[C@@]2(C(=O)OC)C1=C[C@H](C(C)(C)C)O[C@@H]2C	–	–	–	·	–	·	·	·
O=C(O)c1ccc(N/N=C/c2ccc(-c3ccc(Br)cc3)o2)cc1	–	–	–	–	–	–	·	·
Cc1ccc(C(=O)Nc2ccc3c(c2)CCC3)o1	–	16	–	?	–	–	22	–
COc1ccc(C=NNC(=O)c2cc(C)oc2C)cc1O	–	13	–	·	–	–	14	–
O=C(Nc1ccc(Br)cn1)c1ccc(Br)s1	–	20	–	–	6.2	–	20	–
Cc1ccccc1S(=O)(=O)/N=C(/Nc1c(C)n(C)n(-c2ccccc2)c1=O)c1ccccc1	–	–	–	–	–	–	·	·
C[C@H](CO)N1C[C@H](C)[C@@H](CN(C)Cc2ccc(Oc3ccccc3)cc2)Oc2c(NS(=O)(=O)c3cn(C)cn3)cccc2C1=O	–	–	–	·	–	–	·	·
O=C(/C=C/c1ccc(-c2ccccc2)cc1)NC1=NCCS1	·	18	–	·	–	·	14	–
CN1CCCN(C(=O)c2cc3c(s2)CCCC3)CC1	–	–	–	–	–	–	·	·
Fc1ccccc1Cn1nnc(-c2ccc3c(c2)OCO3)n1	3.7	14	1.3	–	–	–	19	–
O=C(N/N=C/C(Cl)=C/c1ccccc1)c1ccco1	4.0	22	–	–	–	–	12	–
CCn1c(C)nc2cc(C(=O)N/N=C/c3ccccc3C)ccc21	–	14	–	–	–	–	14	–
